From the supplement of paper PMC6992640 come the findings set out here.

For the first test, the system named is HCI01 (cells of a triple-negative basal-like breast cancer xenograft). Description: cell viability of combination (% of vehicle); higher = less cytotoxic. As to conditions: 1 µM; 72 h; partner dose: 10 nM. How it is done:
(§1)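 PDX cells were treated for 72 h with each drug at 1 µM plus afatinib (10 nM; 1 µM for WHIM30). Luciferase viability is expressed as percent of vehicle.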
As for `CN1CCN(CCCN2c3ccccc3Sc3ccc(C(F)(F)F)cc32)CC1.Cl.Cl` [Trifluoperazine 2HCl] + CN(C)C/C=C/C(=O)Nc1cc2c(Nc3ccc(F)c(Cl)c3)ncnc2cc1O[C@H]1CCOC1 [Afatinib], the “cell viability of combination” value stood at 56.1.

In the case of `CCc1c(Cl)c(O)c(Cl)c(O)c1C(=O)OC1C(C)OC(OCC2=CC=CCC(O)C(C)=CC(CC)C(OC3OC(C)(C)C(OC(=O)C(C)C)C(O)C3O)C(C)=CC(C)=CCC(C(C)O)OC2=O)C(OC)C1O` (configuration not stated) [Fidaxomicin] + CN(C)C/C=C/C(=O)Nc1cc2c(Nc3ccc(F)c(Cl)c3)ncnc2cc1O[C@H]1CCOC1 [Afatinib], the “cell viability of combination” value worked out at 56.2.

As to `CCC(=C(c1ccccc1)c1ccc(OCCN(C)C)cc1)c1ccccc1.O=C(O)CC(O)(CC(=O)O)C(=O)O` [Tamoxifen Citrate] + CN(C)C/C=C/C(=O)Nc1cc2c(Nc3ccc(F)c(Cl)c3)ncnc2cc1O[C@H]1CCOC1 [Afatinib], the “cell viability of combination” value amounted to 65.

Regarding `Clc1ccc(C(Cn2ccnc2)OCc2ccc(Sc3ccccc3)cc2)c(Cl)c1.O=[N+]([O-])O` (configuration not stated) [Fenticonazole Nitrate] + CN(C)C/C=C/C(=O)Nc1cc2c(Nc3ccc(F)c(Cl)c3)ncnc2cc1O[C@H]1CCOC1 [Afatinib], the “cell viability of combination” value came out at 49.2.

Turning to `CN1CCN(c2ccc(C(=O)/N=c3\[nH][nH]c4ccc(Cc5cc(F)cc(F)c5)cc34)c(NC3CCOCC3)c2)CC1` [Entrectinib] + CN(C)C/C=C/C(=O)Nc1cc2c(Nc3ccc(F)c(Cl)c3)ncnc2cc1O[C@H]1CCOC1 [Afatinib], the “cell viability of combination” value is 57.5.

On to `Clc1ccc(COC(Cn2ccnc2)c2ccc(Cl)cc2Cl)c(Cl)c1.O=[N+]([O-])O` (configuration not stated) [Miconazole Nitrate] + CN(C)C/C=C/C(=O)Nc1cc2c(Nc3ccc(F)c(Cl)c3)ncnc2cc1O[C@H]1CCOC1 [Afatinib], for which the “cell viability of combination” value stood at 63.9.

In the case of `COC(=O)C12CCC(C)(C)CC1C1C(=O)C=C3C4(C)C=C(C#N)C(=O)C(C)(C)C4CCC3(C)C1(C)CC2` (configuration not stated) [Bardoxolone methyl] + CN(C)C/C=C/C(=O)Nc1cc2c(Nc3ccc(F)c(Cl)c3)ncnc2cc1O[C@H]1CCOC1 [Afatinib], the “cell viability of combination” value was 53.5.

For the compound `CNCCC(Oc1cccc2ccccc12)c1cccs1.Cl` (configuration not stated) [Duloxetine HCl] + CN(C)C/C=C/C(=O)Nc1cc2c(Nc3ccc(F)c(Cl)c3)ncnc2cc1O[C@H]1CCOC1 [Afatinib], the “cell viability of combination” value was found to be 45.3.

Regarding `COc1ccccc1OCCNCC(O)COc1cccc2[nH]c3ccccc3c12` (configuration not stated) [Carvedilol] + CN(C)C/C=C/C(=O)Nc1cc2c(Nc3ccc(F)c(Cl)c3)ncnc2cc1O[C@H]1CCOC1 [Afatinib], the “cell viability of combination” value was 48.7.

With `CCOC(=O)C1=C(COCCN)NC(C)=C(C(=O)OC)C1c1ccccc1Cl` (configuration not stated) [Amlodipine] + CN(C)C/C=C/C(=O)Nc1cc2c(Nc3ccc(F)c(Cl)c3)ncnc2cc1O[C@H]1CCOC1 [Afatinib], the “cell viability of combination” value amounted to 58.2.

With `COc1cc2ncnc(Nc3ccc(F)c(Cl)c3)c2cc1NC(=O)C=CCN1CCCCC1` + CN(C)C/C=C/C(=O)Nc1cc2c(Nc3ccc(F)c(Cl)c3)ncnc2cc1O[C@H]1CCOC1 [Afatinib], the “cell viability of combination” value was found to be 45.1.

`CCCCCCCCCCCC1=C(O)C(=O)C=C(O)C1=O` [Embelin] + CN(C)C/C=C/C(=O)Nc1cc2c(Nc3ccc(F)c(Cl)c3)ncnc2cc1O[C@H]1CCOC1 [Afatinib]: the “cell viability of combination” value came out at 52.9.

For the compound `Cc1nc(Nc2ncc(C(=O)Nc3c(C)cccc3Cl)s2)cc(N2CCN(CCO)CC2)n1` + CN(C)C/C=C/C(=O)Nc1cc2c(Nc3ccc(F)c(Cl)c3)ncnc2cc1O[C@H]1CCOC1 [Afatinib], the “cell viability of combination” value was 41.5.

A further test has as its system WHIM2 (cells of a triple-negative basal-like breast cancer xenograft). Described as above. As to conditions: 1 µM; 72 h; partner dose: 10 nM. As to the method: as §1
On to `CNCCC(Oc1ccc(C(F)(F)F)cc1)c1ccccc1.Cl` (configuration not stated) [Fluoxetine HCl] + CN(C)C/C=C/C(=O)Nc1cc2c(Nc3ccc(F)c(Cl)c3)ncnc2cc1O[C@H]1CCOC1 [Afatinib], for which the “cell viability of combination” value stood at 43.8.

Turning to `Cc1cccc(CN2CCN(C(c3ccccc3)c3ccc(Cl)cc3)CC2)c1.Cl.Cl` (configuration not stated) [Meclizine 2HCl] + CN(C)C/C=C/C(=O)Nc1cc2c(Nc3ccc(F)c(Cl)c3)ncnc2cc1O[C@H]1CCOC1 [Afatinib], the “cell viability of combination” value came out at 53.1.

Regarding `CC1=CC(=O)c2ccccc2C1=O` [Menadione] + CN(C)C/C=C/C(=O)Nc1cc2c(Nc3ccc(F)c(Cl)c3)ncnc2cc1O[C@H]1CCOC1 [Afatinib], the “cell viability of combination” value turned out to be 50.2.

With `CCC(NC(=O)C(C)NC)C(=O)N1CC(O)CC1Cc1c(-c2[nH]c3cc(F)ccc3c2CC2CC(O)CN2C(=O)C(CC)NC(=O)C(C)NC)[nH]c2cc(F)ccc12` (configuration not stated) + CN(C)C/C=C/C(=O)Nc1cc2c(Nc3ccc(F)c(Cl)c3)ncnc2cc1O[C@H]1CCOC1 [Afatinib], the “cell viability of combination” value came out at 19.1.

For `CCOc1cc2ncc(C#N)c(Nc3ccc(OCc4ccccn4)c(Cl)c3)c2cc1NC(=O)C=CCN(C)C` [Neratinib (HKI-272)] + CN(C)C/C=C/C(=O)Nc1cc2c(Nc3ccc(F)c(Cl)c3)ncnc2cc1O[C@H]1CCOC1 [Afatinib], the “cell viability of combination” value stood at 25.5.

`Cl.OC(c1cc(C(F)(F)F)nc2c(C(F)(F)F)cccc12)C1CCCCN1` (configuration not stated) [Mefloquine hydrochloride] + CN(C)C/C=C/C(=O)Nc1cc2c(Nc3ccc(F)c(Cl)c3)ncnc2cc1O[C@H]1CCOC1 [Afatinib]: the “cell viability of combination” value was 55.9.

Consider `COc1cccc2c1C(=O)c1c(O)c3c(c(O)c1C2=O)CC(O)(C(=O)CO)CC3OC1CC(N)C(O)C(C)O1.Cl` (configuration not stated) [Doxorubicin (Adriamycin) HCl] + CN(C)C/C=C/C(=O)Nc1cc2c(Nc3ccc(F)c(Cl)c3)ncnc2cc1O[C@H]1CCOC1 [Afatinib], for which the “cell viability of combination” value was 13.6.

Consider `CCc1cnn2c(NCc3ccc[n+]([O-])c3)cc(N3CCCCC3CCO)nc12` (configuration not stated) + CN(C)C/C=C/C(=O)Nc1cc2c(Nc3ccc(F)c(Cl)c3)ncnc2cc1O[C@H]1CCOC1 [Afatinib], for which the “cell viability of combination” value worked out at 16.4.

For `CN(C)c1ccc(C(=C2C=CC(=[N+](C)C)C=C2)c2ccc(N(C)C)cc2)cc1.[Cl-]` [Crystal Violet] + CN(C)C/C=C/C(=O)Nc1cc2c(Nc3ccc(F)c(Cl)c3)ncnc2cc1O[C@H]1CCOC1 [Afatinib], the “cell viability of combination” value worked out at 28.4.

In the case of `CC(Oc1cc(-c2cnn(C3CCNCC3)c2)cnc1N)c1c(Cl)ccc(F)c1Cl` [(R)-Crizotinib] + CN(C)C/C=C/C(=O)Nc1cc2c(Nc3ccc(F)c(Cl)c3)ncnc2cc1O[C@H]1CCOC1 [Afatinib], the “cell viability of combination” value is 44.4.

`CCCCCOc1ccc(-c2ccc(-c3ccc(C(=O)N[C@H]4C[C@@H](O)[C@@H](O)NC(=O)[C@@H]5[C@@H](O)[C@@H](C)CN5C(=O)[C@H]([C@@H](C)O)NC(=O)[C@H]([C@H](O)[C@@H](O)c5ccc(O)cc5)NC(=O)[C@@H]5C[C@@H](O)CN5C(=O)[C@H]([C@@H](C)O)NC4=O)cc3)cc2)cc1` [Anidulafungin] + CN(C)C/C=C/C(=O)Nc1cc2c(Nc3ccc(F)c(Cl)c3)ncnc2cc1O[C@H]1CCOC1 [Afatinib]: the “cell viability of combination” value came out at 43.

Consider `COc1cc2c(Oc3ccc4[nH]c(C)cc4c3F)ncnc2cc1OCCCN1CCCC1` [Cediranib (AZD217)] + CN(C)C/C=C/C(=O)Nc1cc2c(Nc3ccc(F)c(Cl)c3)ncnc2cc1O[C@H]1CCOC1 [Afatinib], for which the “cell viability of combination” value stood at 31.6.

`CCOC(=O)C1=C(COCCN)NC(C)=C(C(=O)OC)C1c1ccccc1Cl.O=S(=O)(O)c1ccccc1` (configuration not stated) [Amlodipine Besylate] + CN(C)C/C=C/C(=O)Nc1cc2c(Nc3ccc(F)c(Cl)c3)ncnc2cc1O[C@H]1CCOC1 [Afatinib]: the “cell viability of combination” value was 51.7.

As for `Cc1cc(Nc2ncc(Cl)c(Nc3ccccc3S(=O)(=O)C(C)C)n2)c(OC(C)C)cc1C1CCNCC1` + CN(C)C/C=C/C(=O)Nc1cc2c(Nc3ccc(F)c(Cl)c3)ncnc2cc1O[C@H]1CCOC1 [Afatinib], the “cell viability of combination” value amounted to 36.7.

Take `CNC(=O)c1cc(Oc2ccc(NC(=O)Nc3ccc(Cl)c(C(F)(F)F)c3)cc2)ccn1.Cc1ccc(S(=O)(=O)O)cc1` [Sorafenib Tosylate] + CN(C)C/C=C/C(=O)Nc1cc2c(Nc3ccc(F)c(Cl)c3)ncnc2cc1O[C@H]1CCOC1 [Afatinib]: the “cell viability of combination” value is 42.4.

With `C=CC(=O)N1CCC(Oc2cc3c(Nc4ccc(Cl)c(Cl)c4F)ncnc3cc2OC)CC1` [Poziotinib] + CN(C)C/C=C/C(=O)Nc1cc2c(Nc3ccc(F)c(Cl)c3)ncnc2cc1O[C@H]1CCOC1 [Afatinib], the “cell viability of combination” value turned out to be 22.2.

With `CS(=O)(=O)CCNCc1ccc(-c2ccc3ncnc(Nc4ccc(OCc5cccc(F)c5)c(Cl)c4)c3c2)o1.Cc1ccc(S(=O)(=O)O)cc1.Cc1ccc(S(=O)(=O)O)cc1` [Lapatinib Ditosylate] + CN(C)C/C=C/C(=O)Nc1cc2c(Nc3ccc(F)c(Cl)c3)ncnc2cc1O[C@H]1CCOC1 [Afatinib], the “cell viability of combination” value was 36.7.

On to `CCOc1cc2ncc(C#N)c(Nc3ccc(F)c(Cl)c3)c2cc1NC(=O)C=CCN(C)C` [Pelitinib (EKB-569)] + CN(C)C/C=C/C(=O)Nc1cc2c(Nc3ccc(F)c(Cl)c3)ncnc2cc1O[C@H]1CCOC1 [Afatinib], for which the “cell viability of combination” value was 22.1.

In the case of `COc1cc(Nc2c(C#N)cnc3cc(OCCCN4CCN(C)CC4)c(OC)cc23)c(Cl)cc1Cl` [Bosutinib (SKI-606)] + CN(C)C/C=C/C(=O)Nc1cc2c(Nc3ccc(F)c(Cl)c3)ncnc2cc1O[C@H]1CCOC1 [Afatinib], the “cell viability of combination” value is 38.
